# Results: PubChem BioAssay AID1117280 (The Scripps Research Institute Molecular Screening Center, 2014)
# Screen size: about 1,100 compounds; fewer than 10 were called active.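 The calls were made as follows: active = mean activation above a set limit taken from the earlier primary screen (cut at about 11% in these data); inactive = the rest.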 The list is a sample of the results.
# Molecular target: Transthyretin (Homo sapiens) (UniProt P02766)
# Assay: TTR transcription activators, retest, confirmation, cell-based, luminescence, SH-SY5Y, triplicate (AID 1117280);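 also: 0% = DMSO-treated cells and 100% = recombinant Lucia luciferase without cells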
# Conditions: SHSY5Y TTR promoter Gaussia luciferase, at 16.7 µM, stronger effect = higher value, 100% = purified Lucia enzyme wells, no cells
row,Structure (SMILES),activation
1,O=C(NCCCNC(=O)c1ccccc1Cl)c1cnccn1,-0.49% (inactive)
2,Cc1c(NS(=O)(=O)c2ccc(NC3CCCC3)c([N+](=O)[O-])c2)c(=O)n(-c2ccccc2)n1C,-1.51% (inactive)
3,COc1ccc(C2c3ccc(O)cc3Oc3ncn(CCCO)c(=N)c32)cc1OC (stereo unspecified),-0.83% (inactive)
4,CSCCC(NC(N)=O)C(=O)N(C)CC(=O)Nc1ccc(C)cc1 (stereo unspecified),-0.85% (inactive)
5,CCOC(=O)c1c(-c2ccccc2)oc2ccc(OCC(N)=O)cc12,-0.6% (inactive)
6,O=C(Nc1cccc(O)c1)c1ccc(C(=O)c2ccccc2)o1,-1.44% (inactive)
7,COc1ccc(S(=O)(=O)NCC(=O)NCc2cc(=O)n(C)c(=O)n2C)cc1F,-0.18% (inactive)
8,CC(C)(C)C1CCC(OC(=O)CCC(=O)Nc2ccccc2)CC1 (stereo unspecified),-1.07% (inactive)
9,CC(C)NC(=O)c1ccc(Sc2ccccc2)c([N+](=O)[O-])c1,-0.62% (inactive)
10,Cc1ccccc1/[N+]([O-])=C/c1ccncc1,0.64% (inactive)
11,Brc1ccc(/C=N/N2CCN(C3c4ccccc4-c4ccccc43)CC2)s1,-0.21% (inactive)
12,O=S(=O)(NCc1ccccc1Br)c1ccccc1Br,-0.25% (inactive)
13,O=C(NNC(=O)c1cc(S(=O)(=O)N2CCCCC2)ccc1Cl)c1ccccc1O,0.18% (inactive)
14,O=C1c2cccc(OCC(=O)N3N=C(c4cccs4)CC3c3ccc(F)cc3)c2CCN1Cc1ccccc1 (stereo unspecified),-0.93% (inactive)
15,Cc1cc(C)c2nc3nc(C)cc(C)c3c(N)c2c1,9.48% (inactive)
16,Cn1cc(CN2CCCC(CO)C2)c(-c2ccc(Oc3ccccc3)cc2)n1 (stereo unspecified),2.56% (inactive)
17,C(=N\n1cnnc1)/c1cccnc1,0.91% (inactive)
18,Cc1cccc(N2C(=O)CC(SC(N)=Nc3ccccc3)C2=O)c1 (stereo unspecified),-0.45% (inactive)
19,N#Cc1cccc(CN2CCC(=O)N(CCO)CC2)c1,0.71% (inactive)
20,N=c1ccn(CC(=O)NC(N)=O)c2ccccc12,11.7% (active)
21,COc1ccc(-c2oc3ncn(Cc4ccco4)c(=N)c3c2-c2ccc(OC)cc2)cc1,-0.27% (inactive)
22,C[C@H](NC(=O)C1CCN(S(=O)(=O)c2ccccc2)CC1)C(=O)NCc1ccccc1,-0.18% (inactive)
23,Nc1nc(SCC(=O)Nc2ccc(Cl)c([N+](=O)[O-])c2)n[nH]1,0.36% (inactive)
24,O=C(O)C1OC(C(=O)O)C2C1C(F)(F)C2(F)F (stereo unspecified),0.77% (inactive)
25,O=C(O)Cn1c(Cc2ccccc2)nc2ccccc21,-0.81% (inactive)
26,CCOc1ccc(NC(=O)COc2ccc(S(=O)(=O)N3CCCC3)cc2)cc1,-0.08% (inactive)
